Screening results deposited in PubChem BioAssay by National Center for Advancing Translational Sciences (NCATS).
Shown are actives, neighbours in structure and some others; about 0.97% of the full set was active somewhere.
CtBP-E1A inh – blocks the CtBP interaction with E1A; AlphaScreen GST-E1A/His-CtBP binding, 1536-well; stronger effect = lower value; activity change, % (concentration not given with the values); actives 0.49% (n = 340,000); AID 651724
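Protein mix (5X: 125 nM each GST-E1A, His-CtBP) was incubated with pinned compound 2 h at 37 deg C in dark, in 50 mM Tris pH 8.0 buffer with 300 mM NaCl. Glutathione donor and nickel acceptor beads followed; AlphaScreen signal read after 1 h.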
Six1-Eya2 inh – blocks human Six1 binding to Eya2; Q15475+O00167; AlphaScreen GST-Six1/His-Eya2 binding, biochemical; stronger effect = lower value; activity change, % (no concentration beside the values); actives 0.56% (n = 360,000)
Target sequence (O00167 whole entry, looked up): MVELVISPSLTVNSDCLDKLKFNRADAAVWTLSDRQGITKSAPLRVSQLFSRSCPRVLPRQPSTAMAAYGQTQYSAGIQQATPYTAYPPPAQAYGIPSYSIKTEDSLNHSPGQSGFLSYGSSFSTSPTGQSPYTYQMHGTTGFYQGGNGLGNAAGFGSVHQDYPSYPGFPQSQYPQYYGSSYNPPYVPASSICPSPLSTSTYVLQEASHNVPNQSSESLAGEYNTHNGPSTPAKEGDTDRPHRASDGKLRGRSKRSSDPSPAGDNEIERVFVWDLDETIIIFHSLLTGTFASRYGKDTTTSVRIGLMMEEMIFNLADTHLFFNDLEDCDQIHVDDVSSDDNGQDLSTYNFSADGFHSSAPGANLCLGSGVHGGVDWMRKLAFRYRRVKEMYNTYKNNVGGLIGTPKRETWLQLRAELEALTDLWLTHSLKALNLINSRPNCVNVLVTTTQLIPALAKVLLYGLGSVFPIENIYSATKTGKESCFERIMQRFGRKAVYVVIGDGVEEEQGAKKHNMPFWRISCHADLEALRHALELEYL
Target sequence (Q15475 whole entry, looked up): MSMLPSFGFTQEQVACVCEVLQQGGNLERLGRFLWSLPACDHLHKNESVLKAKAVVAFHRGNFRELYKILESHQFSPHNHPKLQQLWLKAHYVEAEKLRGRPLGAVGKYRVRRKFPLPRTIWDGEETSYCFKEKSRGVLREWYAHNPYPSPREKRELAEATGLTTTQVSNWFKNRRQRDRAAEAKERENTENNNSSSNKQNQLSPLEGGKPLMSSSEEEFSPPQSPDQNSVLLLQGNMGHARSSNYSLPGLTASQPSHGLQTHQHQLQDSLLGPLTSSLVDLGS
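Compounds are tested against tagged Six1 and Eya2 proteins bridged by glutathione donor and nickel acceptor beads; after a one-hour incubation at 37 °C without light, AlphaScreen emission is recorded.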
CCT chaperon mod – modulators of cytosolic chaperonin (CCT/TRiC) activity; actives 0.3% (n = 360,000); purified chaperonin ATPase assay, HTRF ADP detection, 30 min; activity change, % (test concentration not listed), hits read low; in the data active means activity change below about -30%
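Enzyme 40 or 20 nM (batch-dependent) in Tris pH 7.4/KCl/MgCl2/DTT; cpd 76 uM single point; ATP 10 uM; 30 min 37 °C; Transcreener ADP HTRF detection, 30 min RT; ratio 665/615.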
PI4K2A inh – PI4K2A (human) kinase inhibition; Q9BTU6; purified PI4K2A, ADP-Glo luminescence, 1 h; stronger effect = lower value; activity change, negative = inhibition, % at 76.9 µM; actives 0.13% (n = 420,000); AID 1346378; in the data active means activity change below about -50%; inconclusive means mostly about -30% to -49%;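 further: -100% = wells without enzyme as full effect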
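PI4K2A activity was measured by ADP-Glo luminescence: enzyme (4 ug/mL stock) and phosphatidylinositol (1.2 mM stock) in Tris pH 7.5/MgCl2/EGTA/Triton X-100 buffer were reacted with ATP (300 microM stock) for one hour at ambient temperature.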
Eya2 inh – inhibitors of human Eya2 phosphatase activity; O00167; recombinant Eya2, OMFP fluorescence dephosphorylation (OMFP is methylfluorescein phosphate); Potency, µM (titrated, usually from 76.9 µM), without a hit: at the top dose activity, negative = inhibition, usual class: inhibitors; actives 0.006% (n = 330,000); AID 488837; active means well fitted inhibition curve with a large enough effect; inconclusive means small, poorly fitted or top-dose-only effect, or effect the other way; further: potency means the concentration at half of the fitted maximal effect
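Eya2 (0.2 uM) preincubated 10 min at ambient with compound, then OMFP substrate added at 50 uM; 10 min reaction in 50 mM HEPES pH 7.5, 50 mM NaCl, 5 uM MgCl2, 0.05% BSA, 1 mM DTT. Fluorescence read at Ex 485/Em 525 nm.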
Numbers without * were called inactive; ? = inconclusive; . = no result shown. Unless noted, no stated cut-off is given here; in the data, active means activity change below about -65%; inconclusive means mostly about -30% to -63%; inactive means weaker than that. Unless noted, on the % scale 0 is the no-effect control and ±100 the full control effect.

SMILES	CtBP-E1A inh	Six1-Eya2 inh	CCT chaperon mod	PI4K2A inh	Eya2 inh
COc1cccc(C(=O)Nc2nnc(S(=O)(=O)N3CCCC3)s2)c1	-10	-8	-1	2	0%
C=CCn1c(SCCOc2ccccc2)nnc1C(C)NC(=O)c1ccccc1 (configuration not stated)	5	-4	-1	2	-3%
COc1ccc(NC(=O)N2CCc3c(sc4c3CCCC4)C2c2ccc(F)cc2)cc1 (configuration not stated)	.	.	.	-4	.
O=C1C=CC(=O)c2c(O)c(CO)c(CO)c(O)c21	-2	-70*	-3	-53*	.
CCSc1nc2sc3c(c2c(=O)n1-c1ccc(C)cc1)CCCC3	.	.	.	-5	.
Oc1ccc(N=Nc2ccc3c(c2)OCCO3)c2cccnc12	-84*	-77*	0	-11	-10%
C[C@H]1[C@@H](NC(=O)/C=C/c2ccccc2)CC[C@@]23CCCN2C(=O)CCC[C@@H]13	.	.	.	5	.
CCOc1ccc(-c2nonc2NC(=O)c2oc3ccc(F)cc3c2C)cc1	.	.	.	-3	.
O=[N+]([O-])c1ccc(N/N=C2\CC3CC=CC23)c([N+](=O)[O-])c1 (configuration not stated)	-16	-69*	-4	4	16%
C/C(=N\OCC(=O)N/N=C/c1ccccc1)c1cccs1	4	2	0	-4	-18%
Cc1cccc(C)c1OCC(=O)Nc1c(C(=O)c2ccc(Br)cc2)oc2ccccc12	.	.	.	-6	.
O=C(CSc1nnc(-c2ccc(C(F)(F)F)cn2)o1)Nc1ccccc1Cl	?	-84*	-5	-5	-4%
CCCCN(C(=O)C1CCC(CNS(=O)(=O)c2cccc3nsnc23)CC1)c1ccccc1 (configuration not stated)	.	.	.	0	.
O=C(O)CCNc1ccc(NCCC(=O)O)c2c1C(=O)c1ccccc1C2=O	.	-85*	0	-30	-12%
Cc1ccccc1C(=O)Nc1nnc(S(=O)(=O)N2CCc3ccccc32)s1	.	.	.	1	.
CN1CCN(Cc2cc(COCc3ccccc3)c3cccnc3c2O)CC1	-94*	-89*	0	-8	1%
COc1cccc(N=Nc2ccc(O)c3ncccc23)c1	-96*	-70*	-2	?	6%
S=C1SCN(Cc2ccccn2)CN1Cc1ccco1	?	-80*	-3	4	-3%
COc1ccccc1CNC(=O)c1ccc2c(c1)sc1nc(-c3ccc(F)cc3)cn12	.	.	.	0	.
Cc1sc(NC(=O)CSc2nnc(-c3ccc(F)cc3)o2)c(C#N)c1C	-8	3	-50*	9	-9%
COc1cc(N2CCCC2)c(OC)cc1/C=C(/C#N)c1cccc(F)c1	?	-72*	0	-5	26%
CCOc1ccc(S(=O)(=O)N2CCN(C)CC2)cc1NC(=O)c1ccccc1F	1	-69*	2	-7	3%
C=CCNc1nc(=S)[nH]c2cc(OC)c(OC)cc12	-74*	-83*	-1	-8	3%
O=C(OCc1nnc(-c2ccccc2)o1)c1cn(-c2ccccc2)nc1-c1ccccc1	10	7	0	-2	-2%
CC1=NN(c2ccc(C(F)(F)F)cn2)C(=O)C1	?	-68*	-2	-7	9%
SMILES	CtBP-E1A inh	Six1-Eya2 inh	CCT chaperon mod	PI4K2A inh	Eya2 inh
O=C(c1ccc(Cl)cc1Cl)N1CCN(c2ccccn2)CC1	-1	-12	-33*	2	6%
Nc1[nH]c(C(=O)c2ccccc2)c(-c2cccnc2)c1C(=O)NCCc1c[nH]c2ccccc12	.	.	.	-3	.
Cc1ccc(C(=O)NC2(C(F)(F)F)N=C(c3ccccc3)N(Cc3ccccc3)C2=O)cc1 (configuration not stated)	.	.	.	-3	.
COc1ccc(/C=N/NC2=NS(=O)(=O)c3ccccc32)cc1	.	-4	1	-5	5%
Oc1c(C(Nc2ccccn2)c2ccccn2)ccc2cccnc12 (configuration not stated)	-95*	-95*	-5	4	17%
Cc1nn(-c2cccc(Cl)c2)c2c1C(c1ccncc1)C(C#N)=C(N)O2 (configuration not stated)	?	?	1	-6	-2%
Cc1ccc(C)c(N(CC(=O)Nc2ccc(-c3nc4ccc(C)cc4s3)cc2)S(C)(=O)=O)c1	9	-4	0	2	3%
Cc1cn([C@H]2C[C@H](F)[C@@H](CO)O2)c(=O)[nH]c1=O	.	.	.	-2	.
O=C1C=C(Nc2ccc(O)cc2)C(=O)c2ccccc21	-30	?	0	-56*	-4%
CC(=O)N1N=C(c2ccc3nccnc3c2)CC1c1ccccc1 (configuration not stated)	0	2	1	3	3%
CCc1c(C)nc2c(C#N)c[nH]n2c1=O	-77*	?	-2	3	-4%
CCc1nnc(NC(=O)CSc2nccn2-c2cccc(C)c2)s1	-1	1	-2	-8	-13%
Oc1ccc2ccccc2c1C=NN1CCN(Cc2ccc(Cl)cc2)CC1	.	.	.	-2	.
Cc1nn(-c2ccccc2)c2c1N(CC(=O)N1CCN(c3ccc(F)cc3)CC1)C(=O)CS2	.	.	.	7	.
COc1cc(O)c(C(CCN2CCN(c3ccccc3)CC2)c2ccc(N(C)C)cc2)c(OC)c1 (configuration not stated)	-70*	-78*	0	-2	-4%
CC1Sc2ccc(S(=O)(=O)N3CCC(C(=O)NCc4ccco4)CC3)cc2NC1=O (configuration not stated)	-6	-2	-34*	-1	7%
COc1ccc(OC)c(CNC(=O)c2ccc3c(c2)c(C)c(C)n3Cc2ccc(Cl)cc2)c1	.	.	.	2	.
COc1ccc(O)c(/C=N/NC(=O)CN2CCS(=O)(=O)CC2)c1	-71*	?	2	7	-1%
COc1ccc(C=C2CCc3ccccc3C2=O)cc1	4	-1	2	-83*	.
S=c1[nH]nc(-c2ccccn2)n1/N=C/c1ccc(Br)s1	7	-77*	-2	-10	-2%
NC(c1csc(Nc2ccc(C(=O)NCCCO)cn2)n1)c1ccccc1Cl (configuration not stated)	-77*	?	2	-6	.
CC1(C(=O)NS(=O)(=O)c2ccc(Br)cc2)CCN1C(=O)CCc1cccs1 (configuration not stated)	5	1	-1	-5	.
CN1CCc2c(sc3nc(SCC(=O)N4CCOCC4)n(-c4ccc(Cl)cc4)c(=O)c23)C1	-80*	-14	1	-5	8%
O=C(C[C@H]1C[C@H](C(=O)N2CCCCC2)[C@@]2(CCc3ccccc3)c3[nH]c4cc(-c5ccco5)ccc4c3CCN2C1=O)NCCC1=CCCCC1	-17	-15	-89*	-18	0%
O=S(=O)(Nc1ccc(Cl)nn1)c1ccccc1	.	-2	-1	-8	0%
